Experimental data published in the supplement of paper PMC10849652.
For part of these data: Targets with a hit are over-represented here; the source holds about 7,900 in all. For part of these data: About 0.6% of all pairs of compound and target were hits. For part of these data: Targets with a hit are over-represented here; the source holds about 8,800 in all. For part of these data: About 0.5% of all pairs of compound and target were hits.

Experiments:
[1] = compound: C1=CC=C(C=C1)[C@H](COC2=CC3=C(C=C2)NC(=O)N3)NC(=O)C4=CC=CN(C4=O)CC5=CC(=C(C=C5)F)F; test: log2 fold change, soluble protein after heating vs DMSO (PISA); higher = thermal stabilisation; K562 lysate, 10 uM; active = over 0.2 and 3.5 SD of the protein, either way, in both replicates (recomputed)
Outline: (§1)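 Values give the log-two fold change in thermal stability against solvent controls, from duplicates. Crude K562 extract at 1 mg/mL protein, made by dounce homogenisation in PBS pH 7.4 with 1 mM MgCl2, was treated with 10 μM compound for 30 min. After 3 min heating across 48°C-58°C, aliquots were pooled, adjusted to 0.5% NP-40 at 4°C and centrifuged at 21,000xg for 90 min. The supernatant was measured by TMTpro 16plex LC-MS/MS with channel sums equalised.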

[2] = compound: CC1=C(SC2=C1C(=N[C@H](C3=NN=C(N32)C)CC(=O)N)C4=CC=C(C=C4)Cl)C; test: as above
Outline: as §1

[3] = compound: CC1=C2C(=CC=C1)N=C(N(C2=O)C3=CC=CC=C3C)CN4C=NC5=C(N=CN=C54)N; test: as above
Outline: as §1

[4] = compound: Cc1sc2c(c1C)C(c1ccc(Cl)cc1)=N[C@@H](CC(=O)OC(C)(C)C)c1nnc(C)n1-2; test: as above
Outline: as §1

[5] = compound: c1ccc([C@@H]2C[C@H]2NC2CCNCC2)cc1; test: as above
Outline: as §1

[6] = compound: C1=CC=C(C=C1)[C@H](COC2=CC3=C(C=C2)NC(=O)N3)NC(=O)C4=CC=CN(C4=O)CC5=CC(=C(C=C5)F)F; test: log2 fold change, soluble protein after heating vs DMSO (PISA); higher = thermal stabilisation; K562 cells, 10 uM, 30 min; active = over 0.2 and 3.5 SD of the protein, either way, in both replicates (recomputed)
Outline: (§2)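 K562 cells at 2×10^6 cells/mL were exposed to 10 μM compound for 30 min, then aliquots were heated for 3 min across 48°C-58°C, pooled, and extracted in PBS containing 0.5% NP-40 at 4°C. The supernatant after 21,000xg for 90 min was taken as soluble protein and measured by TMTpro 16plex LC-MS/MS with channel sums equalised. Thermal stability is reported relative to control samples, with values from duplicates. Fold changes are given on a log2 scale.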

[7] = compound: Cc1sc2c(c1C)C(c1ccc(Cl)cc1)=N[C@@H](CC(=O)OC(C)(C)C)c1nnc(C)n1-2; test: as above
Outline: as §2

[8] = compound: CC1=C(SC2=C1C(=N[C@H](C3=NN=C(N32)C)CC(=O)N)C4=CC=C(C=C4)Cl)C; test: as above
Outline: as §2

[9] = compound: CC1=C2C(=CC=C1)N=C(N(C2=O)C3=CC=CC=C3C)CN4C=NC5=C(N=CN=C54)N; test: as above
Outline: as §2

[10] = compound: c1ccc([C@@H]2C[C@H]2NC2CCNCC2)cc1; test: as above
Outline: as §2

Measured: log2 fold change

ADAM17 (UniProt P78536)
active: [2] -0.251
inactive: [1] -0.098 | [3] 0.093 | [4] 0.002 | [5] -0.032

AGPAT1 (UniProt Q99943)
inactive: [1] -0.04 | [2] 0.024 | [3] 0.089 | [4] -0.038 | [5] -0.134

ADK (UniProt P55263)
UniProt P55263, sequence (P55263 whole entry, looked up): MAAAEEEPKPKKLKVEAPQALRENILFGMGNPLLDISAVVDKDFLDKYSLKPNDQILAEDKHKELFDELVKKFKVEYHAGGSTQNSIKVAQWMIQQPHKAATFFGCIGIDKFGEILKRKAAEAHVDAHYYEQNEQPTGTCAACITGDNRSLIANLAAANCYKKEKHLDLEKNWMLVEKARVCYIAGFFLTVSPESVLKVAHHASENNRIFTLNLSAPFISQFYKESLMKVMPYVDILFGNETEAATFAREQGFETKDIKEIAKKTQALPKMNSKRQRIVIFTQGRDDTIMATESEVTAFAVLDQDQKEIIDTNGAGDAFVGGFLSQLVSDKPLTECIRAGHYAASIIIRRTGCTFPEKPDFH
inactive: [1] 0.059 | [2] -0.035 | [3] 0.051 | [4] -0.036 | [5] -0.133

ABCA3 (UniProt Q99758)
inactive: [1] 0.112 | [2] 0.038 | [3] 0.006 | [4] -0.01 | [5] -0.005

AMD1 (UniProt P17707)
UniProt P17707, sequence (P17707 whole entry, looked up): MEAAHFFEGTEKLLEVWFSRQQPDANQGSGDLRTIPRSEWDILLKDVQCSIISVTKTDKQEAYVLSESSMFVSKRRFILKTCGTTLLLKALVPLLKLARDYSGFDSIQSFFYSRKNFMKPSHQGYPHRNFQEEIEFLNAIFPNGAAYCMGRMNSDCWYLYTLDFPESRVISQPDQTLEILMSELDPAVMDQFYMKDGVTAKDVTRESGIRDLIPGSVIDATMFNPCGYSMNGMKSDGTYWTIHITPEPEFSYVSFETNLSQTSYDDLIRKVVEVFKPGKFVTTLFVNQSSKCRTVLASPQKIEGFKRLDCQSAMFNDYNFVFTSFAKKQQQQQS
inactive: [1] -0.027 | [2] 0.01 | [3] -0.017 | [4] 0.005 | [5] -0.019

AIMP1 isoform 2 (UniProt Q12904)
UniProt Q12904, sequence (Q12904 whole entry, looked up): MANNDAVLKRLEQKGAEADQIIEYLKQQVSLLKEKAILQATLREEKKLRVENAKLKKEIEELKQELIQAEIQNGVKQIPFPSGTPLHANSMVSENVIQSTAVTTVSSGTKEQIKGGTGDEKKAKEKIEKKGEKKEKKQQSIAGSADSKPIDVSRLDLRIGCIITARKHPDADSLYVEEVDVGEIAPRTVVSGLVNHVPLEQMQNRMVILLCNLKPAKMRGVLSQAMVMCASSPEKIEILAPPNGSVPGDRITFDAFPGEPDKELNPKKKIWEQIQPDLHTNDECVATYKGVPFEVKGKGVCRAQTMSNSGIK
inactive: [1] -0.033 | [2] 0.01 | [3] 0.006 | [4] 0.029 | [5] 0.044

ACACB (UniProt O00763)
inactive: [1] -0.018 | [2] 0.002 | [3] 0.01 | [4] 0.074 | [5] 0.014

AGO4 (UniProt Q9HCK5)
inactive: [1] 0.014 | [2] 0.022 | [3] 0.001 | [4] -0.011 | [5] -0.07

ACOX1 isoform 2 (UniProt Q15067)
UniProt Q15067, sequence (Q15067 whole entry, looked up): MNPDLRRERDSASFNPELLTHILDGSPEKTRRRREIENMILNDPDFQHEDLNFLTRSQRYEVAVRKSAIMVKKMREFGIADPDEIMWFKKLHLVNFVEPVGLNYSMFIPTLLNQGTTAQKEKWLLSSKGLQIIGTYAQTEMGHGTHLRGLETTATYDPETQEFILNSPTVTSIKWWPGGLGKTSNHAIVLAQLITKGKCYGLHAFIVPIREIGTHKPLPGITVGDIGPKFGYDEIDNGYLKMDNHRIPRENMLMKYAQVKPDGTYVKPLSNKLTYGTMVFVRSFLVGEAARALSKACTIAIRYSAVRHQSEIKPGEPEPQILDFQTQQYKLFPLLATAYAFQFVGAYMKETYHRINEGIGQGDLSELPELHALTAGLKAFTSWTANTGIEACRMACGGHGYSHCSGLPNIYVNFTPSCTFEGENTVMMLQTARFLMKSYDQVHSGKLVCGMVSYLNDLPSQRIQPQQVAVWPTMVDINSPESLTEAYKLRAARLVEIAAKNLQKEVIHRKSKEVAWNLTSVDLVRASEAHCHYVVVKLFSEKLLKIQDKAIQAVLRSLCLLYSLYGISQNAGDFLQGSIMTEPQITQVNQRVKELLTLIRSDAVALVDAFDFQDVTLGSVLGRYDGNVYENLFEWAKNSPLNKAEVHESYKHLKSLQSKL
inactive: [1] 0.035 | [2] -0.002 | [3] -0.026 | [4] -0.018 | [5] -0.037

AHCYL1 (UniProt O43865)
inactive: [1] -0.011 | [2] -0.003 | [3] -0.011 | [4] 0.034 | [5] 0.006

AKT1 (UniProt P31749)
inactive: [1] 0.011 | [2] -0.028 | [3] -0.028 | [4] -0.009 | [5] 0.013

AK1 (UniProt P00568)
UniProt P00568, sequence (P00568 whole entry, looked up): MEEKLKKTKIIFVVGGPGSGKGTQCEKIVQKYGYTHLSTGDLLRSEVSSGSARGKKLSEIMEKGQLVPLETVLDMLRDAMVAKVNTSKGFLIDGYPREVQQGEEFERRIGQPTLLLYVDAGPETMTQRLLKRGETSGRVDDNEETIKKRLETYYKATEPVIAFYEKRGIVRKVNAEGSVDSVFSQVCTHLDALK
inactive: [1] -0.032 | [2] 0.024 | [3] -0.009 | [4] 0.012 | [5] 0.2

ALDH1B1 (UniProt P30837)
inactive: [1] 0.143 | [2] -0.021 | [3] 0.006 | [4] 0.049 | [5] 0.019

ACIN1 isoform 5 (UniProt Q9UKV3)
inactive: [1] -0.002 | [2] 0.019 | [3] 0.013 | [4] -0.01 | [5] 0.012

ANKRD30B (UniProt Q9BXX2)
inactive: [1] -0.098 | [2] 0.112 | [3] 0.042 | [4] -0.125 | [5] -0.407

ABCC5 (UniProt O15440)
inactive: [1] 0.087 | [2] -0.052 | [3] -0.108 | [4] -0.099 | [5] 0.115

AKAP11 (UniProt Q9UKA4)
inactive: [1] 0.025 | [2] -0.008 | [3] 0.059 | [4] -0.041 | [5] -0.012

AIMP2 (UniProt Q13155)
inactive: [1] -0.028 | [2] 0.021 | [3] 0.013 | [4] 0.036 | [5] 0.041

ALG3 (UniProt Q92685)
UniProt Q92685, sequence (Q92685 whole entry, looked up): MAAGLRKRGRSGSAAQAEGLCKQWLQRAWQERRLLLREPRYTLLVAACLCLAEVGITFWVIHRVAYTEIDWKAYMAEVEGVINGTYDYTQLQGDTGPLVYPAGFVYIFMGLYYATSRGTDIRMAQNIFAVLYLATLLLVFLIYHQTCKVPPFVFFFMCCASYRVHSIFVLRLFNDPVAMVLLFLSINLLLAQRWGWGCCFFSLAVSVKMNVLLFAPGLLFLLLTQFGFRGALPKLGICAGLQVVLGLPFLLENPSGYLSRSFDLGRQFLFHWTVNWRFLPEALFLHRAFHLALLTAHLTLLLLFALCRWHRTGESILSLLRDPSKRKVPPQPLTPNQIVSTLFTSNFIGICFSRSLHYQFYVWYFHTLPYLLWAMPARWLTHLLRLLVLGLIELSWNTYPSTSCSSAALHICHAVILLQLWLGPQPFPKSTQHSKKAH
inactive: [1] 0.002 | [2] -0.006 | [3] 0.048 | [4] -0.035 | [5] -0.127

ABL1 isoform 2 (UniProt P00519)
inactive: [1] -0.042 | [2] -0.065 | [3] 0.067 | [4] -0.017 | [5] 0.102

ADRM1 (UniProt Q16186)
inactive: [1] -0.005 | [2] 0.007 | [3] -0.001 | [4] -0.026 | [5] 0.016

AMDHD2 isoform 3 (UniProt Q9Y303)
UniProt Q9Y303, sequence (Q9Y303 whole entry, looked up): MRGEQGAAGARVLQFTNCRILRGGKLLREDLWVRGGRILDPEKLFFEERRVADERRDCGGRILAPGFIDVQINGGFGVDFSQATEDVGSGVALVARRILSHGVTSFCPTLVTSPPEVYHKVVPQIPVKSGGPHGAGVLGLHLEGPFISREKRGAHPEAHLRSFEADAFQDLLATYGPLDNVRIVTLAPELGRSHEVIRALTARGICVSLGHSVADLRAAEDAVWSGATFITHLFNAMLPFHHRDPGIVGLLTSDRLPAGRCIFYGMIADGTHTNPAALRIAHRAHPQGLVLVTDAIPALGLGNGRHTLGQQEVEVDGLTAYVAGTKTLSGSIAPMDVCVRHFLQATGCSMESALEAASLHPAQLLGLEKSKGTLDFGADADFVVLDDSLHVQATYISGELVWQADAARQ
inactive: [1] 0.049 | [2] 0.016 | [3] 0.031 | [4] 0.037 | [5] -0.043

ACIN1 (UniProt E7EQT4)
inactive: [1] 0.04 | [2] 0.015 | [3] 0.037 | [4] 0.032 | [5] -0.118

ALKBH4 (UniProt Q9NXW9)
UniProt Q9NXW9, sequence (Q9NXW9 whole entry, looked up): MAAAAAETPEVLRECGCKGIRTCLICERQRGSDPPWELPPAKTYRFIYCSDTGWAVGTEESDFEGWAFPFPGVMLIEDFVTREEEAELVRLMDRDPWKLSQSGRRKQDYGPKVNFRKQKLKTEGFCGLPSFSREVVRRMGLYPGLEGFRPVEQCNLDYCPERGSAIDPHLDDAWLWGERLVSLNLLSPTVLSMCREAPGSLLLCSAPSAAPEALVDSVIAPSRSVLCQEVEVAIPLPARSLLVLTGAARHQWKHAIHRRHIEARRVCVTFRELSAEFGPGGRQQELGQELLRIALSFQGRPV
inactive: [1] 0.011 | [2] 0.025 | [3] 0.032 | [4] 0.01 | [5] -0.017

ADAMTS5 (UniProt Q9UNA0)
inactive: [1] 0.032 | [2] 0.115 | [3] 0 | [4] -0.136
active: [5] -0.481

ACSL4 (UniProt O60488)
inactive: [1] -0.058 | [2] 0.046 | [3] 0.032 | [4] -0.106 | [5] 0.038

ARHGEF1 (UniProt M0QZR4)
inactive: [1] -0.046 | [2] 0.006 | [3] -0.017 | [4] -0.017 | [5] 0.004

AP1G2 (UniProt O75843)
inactive: [1] 0.082 | [2] -0.09 | [3] 0.016 | [4] 0.028 | [5] -0.099

ARMCX5 (UniProt Q6P1M9)
UniProt Q6P1M9, sequence (Q6P1M9 whole entry, looked up): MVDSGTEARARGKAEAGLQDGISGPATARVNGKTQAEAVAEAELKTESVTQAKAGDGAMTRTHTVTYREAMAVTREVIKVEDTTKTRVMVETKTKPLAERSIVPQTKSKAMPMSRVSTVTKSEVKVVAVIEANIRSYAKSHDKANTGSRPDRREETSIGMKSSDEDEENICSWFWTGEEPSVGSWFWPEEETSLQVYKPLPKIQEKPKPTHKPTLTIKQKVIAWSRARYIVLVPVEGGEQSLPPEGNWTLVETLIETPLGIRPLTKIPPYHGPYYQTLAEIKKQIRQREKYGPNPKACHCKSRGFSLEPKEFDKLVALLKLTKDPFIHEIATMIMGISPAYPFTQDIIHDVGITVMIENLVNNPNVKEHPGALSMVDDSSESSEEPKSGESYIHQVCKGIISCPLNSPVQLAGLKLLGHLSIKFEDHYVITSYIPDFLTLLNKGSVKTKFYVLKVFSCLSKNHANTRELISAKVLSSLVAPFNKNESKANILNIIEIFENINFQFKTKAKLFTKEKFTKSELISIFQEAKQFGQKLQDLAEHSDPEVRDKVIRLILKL
inactive: [1] 0.021 | [2] -0.07 | [3] 0.057 | [4] 0.036 | [5] -0.03

ALDH5A1 isoform 2 (UniProt P51649)
inactive: [1] -0.029 | [2] -0.018 | [3] -0.017 | [4] 0.004 | [5] 0.075

ACADM isoform 2 (UniProt P11310)
inactive: [1] -0.071 | [2] -0.035 | [3] 0.043 | [4] 0.017 | [5] 0.013

AKR1C2 (UniProt P52895)
inactive: [1] -0.012 | [2] 0.047 | [3] 0.047 | [4] -0.184 | [5] -0.107

ABHD13 (UniProt Q7L211)
inactive: [1] 0.043 | [2] -0.127 | [3] 0.153 | [4] -0.171 | [5] -0.246

ARHGAP6 (UniProt O43182)
inactive: [1] -0.026 | [2] -0.023 | [3] -0.012 | [4] 0.018 | [5] 0.02

ARMCX3 (UniProt Q9UH62)
inactive: [1] 0.015 | [2] 0.009 | [3] 0.029 | [4] -0.074 | [5] 0.053

ANKRD27 (UniProt Q96NW4)
inactive: [1] -0.025 | [2] 0.022 | [3] -0.011 | [4] 0.042 | [5] -0.002

AK4 (UniProt P27144)
UniProt P27144, sequence (P27144 whole entry, looked up): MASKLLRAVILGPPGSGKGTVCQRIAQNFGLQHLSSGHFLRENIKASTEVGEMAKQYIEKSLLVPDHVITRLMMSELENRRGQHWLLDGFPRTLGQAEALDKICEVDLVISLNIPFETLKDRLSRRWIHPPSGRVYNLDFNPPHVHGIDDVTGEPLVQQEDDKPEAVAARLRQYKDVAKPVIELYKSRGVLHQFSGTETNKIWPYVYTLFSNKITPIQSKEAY
inactive: [1] 0.025 | [2] -0.038 | [3] 0.059 | [4] 0.024 | [5] 0.026

ZDHHC8 isoform 3 (UniProt Q9ULC8)
inactive: [6] 0.105 | [7] 0

YWHAQ (UniProt P27348)
inactive: [6] -0.031 | [8] 0.009 | [9] -0.152 | [7] -0.089 | [10] -0.083

ZMYM1 (UniProt Q5SVZ6)
UniProt Q5SVZ6, sequence (Q5SVZ6 whole entry, looked up): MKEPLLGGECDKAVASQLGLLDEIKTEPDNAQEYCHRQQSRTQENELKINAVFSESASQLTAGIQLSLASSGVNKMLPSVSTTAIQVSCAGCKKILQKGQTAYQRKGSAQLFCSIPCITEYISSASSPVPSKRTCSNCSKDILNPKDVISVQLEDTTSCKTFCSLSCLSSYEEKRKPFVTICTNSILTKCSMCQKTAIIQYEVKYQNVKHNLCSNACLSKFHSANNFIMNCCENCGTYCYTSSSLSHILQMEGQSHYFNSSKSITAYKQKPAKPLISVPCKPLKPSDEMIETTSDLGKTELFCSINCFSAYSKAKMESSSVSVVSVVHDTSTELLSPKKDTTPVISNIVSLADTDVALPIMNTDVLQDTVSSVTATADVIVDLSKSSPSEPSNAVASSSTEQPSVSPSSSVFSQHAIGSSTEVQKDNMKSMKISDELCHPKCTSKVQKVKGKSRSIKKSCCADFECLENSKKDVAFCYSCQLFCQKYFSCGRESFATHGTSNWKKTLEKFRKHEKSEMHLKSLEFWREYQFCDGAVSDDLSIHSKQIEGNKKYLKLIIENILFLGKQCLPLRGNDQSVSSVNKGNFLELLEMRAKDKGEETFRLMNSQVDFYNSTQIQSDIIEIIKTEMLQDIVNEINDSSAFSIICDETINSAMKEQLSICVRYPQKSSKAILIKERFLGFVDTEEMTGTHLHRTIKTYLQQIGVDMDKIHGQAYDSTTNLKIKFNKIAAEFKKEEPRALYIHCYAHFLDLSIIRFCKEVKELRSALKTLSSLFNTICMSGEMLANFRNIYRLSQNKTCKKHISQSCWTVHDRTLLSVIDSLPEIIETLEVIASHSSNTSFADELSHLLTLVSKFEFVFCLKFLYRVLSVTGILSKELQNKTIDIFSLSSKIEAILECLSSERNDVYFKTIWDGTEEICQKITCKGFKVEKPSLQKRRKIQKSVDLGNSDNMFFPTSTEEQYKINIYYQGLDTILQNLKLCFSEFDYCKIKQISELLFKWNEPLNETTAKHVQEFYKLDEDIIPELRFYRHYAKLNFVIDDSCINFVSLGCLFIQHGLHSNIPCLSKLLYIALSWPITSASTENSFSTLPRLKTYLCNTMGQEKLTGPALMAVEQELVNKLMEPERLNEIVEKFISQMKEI
inactive: [6] 0.077 | [8] 0.082 | [9] -0.144 | [7] -0.012 | [10] -0.011

ZBTB17 isoform 2 (UniProt Q13105)
inactive: [6] -0.08 | [7] -0.019

ZNF609 (UniProt O15014)
inactive: [6] 0.035 | [8] -0.008 | [9] 0.148 | [7] 0.14 | [10] 0.073
